Assay results taken from PubChem BioAssay (NCATS).
Records with an inconclusive call do not appear. A call without a number means that no potency is given here. Activity calls are given as the source filed them. Calls follow the shape of the dose curve; as a rule, active = well fitted inhibition curve with a large enough effect; inconclusive = small, poorly fitted or top-dose-only effect; inactive = flat fitted curve, though single readings scatter.

assay: P-glycoprotein substrates identified in KB-8-5-11 adenocarcinoma cell line, qHTS therapeutic library screen (AID 1346987); conditions: KB-8-5-11 (P-gp overexpressing) viability, CellTiter-Glo, 72 h; series mostly up to 44.5 µM; also: nearly all actives have a fitted effect of over 65% in size
Procedure, shortened: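 KB-8-5-11: colchicine-selected sub-line of KB-3-1 over-expressing P-gp; assay medium lacked colchicine. 72 h drug exposure at 37 degree C, CellTiter-Glo.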

Row | SMILES | outcome | Potency
1 | C=C1CCC2(C(=O)OC3OC(CO)C(O)C(O)C3O)CCC3(C)C(=CCC4C5(C)CCC(OC6OC(CO)C(OC7OC(C)C(O)C(O)C7O)C(OC7OCC(O)C(O)C7O)C6O)C(C)(C)C5CCC43C)C2C1 (stereo not drawn) | inactive [at 9.29 µM] | 
2 | CC(=O)OC1CC2(C)C(CCC(C)C23Cc2c(O)cc4c(c2O3)CNC4=O)C(C)(C)C1O (stereo not drawn) |  | inactive
3 | COc1cc(/C=C/C(=O)OC[C@H]2O[C@@H](OC3OC=C(C(=O)O)C4C(O)CC(C)(O)C34)[C@H](O)[C@@H](O)[C@@H]2O)cc(OC)c1O (stereo partly drawn) |  | inactive
4 | C=C1CCC[C@]2(C)CC[C@@](O)(C(=C)C(=O)O)C[C@@H]12 |  | inactive
5 | CC(=O)[C@@H]1C[C@H](C(C)(C)O[C@@H]2O[C@H](CO)[C@@H](O)[C@H](O)[C@H]2O)CC[C@@]2(CO)OC(=O)C[C@@H]12 |  | inactive
6 | C/C(CO)=C1/CCC23COC(C2)C(O)(C(=O)O)CCC13 (stereo not drawn) |  | inactive
7 | Cc1cc(CO)c(O)c(C(=O)CC2CC(=O)NC(=O)C2)c1 |  | inactive
8 | CC(C)c1ccc2c(c1)C(O)CC1C(C)(CO)CCCC21C (stereo not drawn) |  | inactive
9 | CC(C/C=C/C(C)(C)O)C1CCC(C)(O)C(O)C1 (stereo not drawn) |  | inactive
10 | O=C(/C=C/N1C[C@@H]2C[C@@H]1CN2c1ccccn1)c1ccccc1O |  | inactive
11 | CN1CCCC1Cc1c[nH]c2ccc(CCS(=O)(=O)c3ccccc3)cc12 (stereo not drawn) |  | inactive
12 | CCC(C)/C=C(C)/C=C/C1=CC2=C(Cl)C(=O)C(C)(OC(C)=O)C(=O)C2=CN1C(CC(=O)O)C(=O)O (stereo not drawn) |  | inactive
13 | CC(=O)O[C@@H]1C[C@@H](C)[C@](O)(CCC2=CC(=O)OC2)[C@@]2(C)CCCC(C)(C)C12 (stereo partly drawn) |  | inactive
